Reference: PubChem BioAssay (Tox21)
“And” between values parts separate entries of the source, which are not always exact repeats. Equal values may be shown once. Records with an inconclusive call do not appear. The source made the active and inactive calls. Unless noted, the call rests on the fitted dose curve; in most records, active means well fitted curve in the direction sought with a large enough effect in the repeat runs; inconclusive means weak or mixed curves; inactive means no such curve, though single readings can be large; an effect the other way counts as inactive or inconclusive.

Tests used:
[1] = Caspase-3/7 induction in HepG2 cells by small molecules, qHTS assay (AID 1346978); further: nearly all actives have a fitted effect of over 15% in size
In short: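 Wild-type HepG2 cells, 2,000/well, settled 5 hr at 37 C and 5% CO2, then compound-treated for 17 hr; caspase-3/7 activity read by luminescent Caspase-Glo 3/7 after 30 min at room temperature.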

[2] = Caspase-3/7 induction in CHO-K1 cells by small molecules, qHTS cell viability counter screen (AID 1346979); further: nearly all actives have a fitted effect of over 35% in size; further: potency means the concentration at half of the fitted maximal effect
In short: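 Multiplexed with Caspase-Glo 3/7 in CHO-K1 cells, this counter screen added CellTiter-Fluor after 16hr of compound exposure and recorded fluorescence 1hr later.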

[3] = Caspase-3/7 induction in CHO-K1 cells by small molecules, qHTS assay (AID 1346980); further: nearly all actives have a fitted effect of over 15% in size
In short: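 Wild-type CHO-K1 cells exposed to compounds for 17hr at 37 C, 5% CO2. Caspase-3/7 activity then measured by Caspase-Glo 3/7 luminescence after 30min at room temperature.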

[4] = Caspase-3/7 induction in HepG2 cells by small molecules, qHTS cell viability counter screen (AID 1346981); further: nearly all actives have a fitted effect of over 30% in size; further: potency means the concentration at half of the fitted maximal effect
In short: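 Multiplexed with the caspase-3/7 assay: HepG2 cells, 16 hr compound treatment, CellTiter-Fluor viability detection by fluorescence.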

[5] = biological target: Acetylcholinesterase (Homo sapiens) (UniProt P22303); test: Acetylcholinesterase (AChE) small molecule antagonists: colormetric cell-based qHTS assay (AID 1347395; calls by dose curve; further: nearly all actives have a fitted effect of over 30% in size; further: potency means the concentration at half of the fitted maximal effect)
In short: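 In this cell-based qHTS, attached SH-SY5Y cells were treated with test chemicals for 30 min, after which acetylthiocholine hydrolysis was followed by DTNB colour development over 90 min at 37 C.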

[6] = biological target: Acetylcholinesterase (Homo sapiens) (UniProt P22303); test: Acetylcholinesterase (AChE) small molecule antagonists: enzyme-based qHTS assay (AID 1347397; calls by dose curve; further: nearly all actives have a fitted effect of over 55% in size; further: potency means the concentration at half of the fitted maximal effect); details: Potency: AChE enzyme activity inhibition; outcome: AChE enzyme activity inhibition
In short: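 Recombinant human AChE (50 mU/mL) preincubated with compound 30 min at room temperature; acetylthiocholine plus DTNB then added, and thiocholine formation read colorimetrically after 10 min at room temperature. DMSO served as vehicle control.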

[7] = biological target: Acetylcholinesterase (Homo sapiens) (UniProt P22303); test: Acetylcholinesterase (AChE) small molecule antagonists: fluorescence cell-based qHTS assay (AID 1347398; calls by dose curve; further: nearly all actives have a fitted effect of over 50% in size; further: potency means the concentration at half of the fitted maximal effect); details: Potency: AChE activity; outcome: AChE activity
In short: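 SH-SY5Y cells (2000/well), attached overnight, incubated with compound 30 min at 37 C. Acetylthiocholine plus Thiolite Green then added for 40 min at room temperature. Thiocholine fluorescence (Ex/Em 490/520 nm) reports cellular AChE activity.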

[8] = biological target: Nuclear receptor subfamily 1 group I member 2 (Homo sapiens) (UniProt O75469); test: Human pregnane X receptor (PXR) small molecule agonists, qHTS assay (AID 1346982); further: nearly all actives have a fitted effect of over 35% in size; further: potency means the concentration at half of the fitted maximal effect
In short: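 We seeded PXR-Luc HepG2 cells in assay medium containing 5% charcoal-stripped FBS, added compounds 5 hr later, incubated 24 hr, and read luminescence with ONE-Glo reagent.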

[9] = biological target: Nuclear receptor subfamily 1 group I member 2 (Homo sapiens) (UniProt O75469); test: CYP3A4 induction through human pregnane X receptor (PXR) by small molecules, qHTS assay (AID 1346984); further: nearly all actives have a fitted effect of over 40% in size
In short: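 qHTS, concentration-response format: HepG2 DPX-2 line, PXR/CYP3A4-luc. Exposure 24 h, 37C. Substrate Luciferin-IPA 3uM final, 3 h. Detection One-Glo, 30 min RT.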

[10] = biological target: Nuclear receptor subfamily 1 group I member 2 (Homo sapiens) (UniProt O75469); test: Human pregnane X receptor (PXR) activation by small molecules, qHTS assay (AID 1346985); further: nearly all actives have a fitted effect of over 40% in size
In short: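 DPX-2 cells (HepG2 co-transfected with a PXR response element and a CYP3A4-promoter luciferase construct) were seeded at 2,000 per well, rested 5 hr at 37C, then exposed to DMSO-dissolved compounds for 24 hr. Activation was read as luciferase luminescence.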

Measured: Potency

Acetylcholinesterase (Homo sapiens), sequence (P22303 whole entry, looked up): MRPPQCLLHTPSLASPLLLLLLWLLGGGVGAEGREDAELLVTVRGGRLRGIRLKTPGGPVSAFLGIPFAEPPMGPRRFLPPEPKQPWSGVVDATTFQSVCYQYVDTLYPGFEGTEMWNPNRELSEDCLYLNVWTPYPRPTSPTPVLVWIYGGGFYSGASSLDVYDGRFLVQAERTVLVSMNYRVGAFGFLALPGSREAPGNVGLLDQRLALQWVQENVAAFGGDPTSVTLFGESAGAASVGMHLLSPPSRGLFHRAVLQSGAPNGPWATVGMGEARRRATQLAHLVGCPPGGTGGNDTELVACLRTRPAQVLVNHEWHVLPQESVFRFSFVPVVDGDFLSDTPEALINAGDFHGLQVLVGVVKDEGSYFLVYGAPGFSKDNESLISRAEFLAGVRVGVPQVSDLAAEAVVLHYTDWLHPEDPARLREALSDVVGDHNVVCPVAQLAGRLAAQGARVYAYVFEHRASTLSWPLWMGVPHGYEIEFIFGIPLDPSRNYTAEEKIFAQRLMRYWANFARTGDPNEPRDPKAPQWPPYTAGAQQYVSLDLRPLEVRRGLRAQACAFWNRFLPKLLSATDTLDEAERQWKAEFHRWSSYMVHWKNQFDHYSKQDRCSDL
Nuclear receptor subfamily 1 group I member 2 (Homo sapiens), sequence (O75469 whole entry, looked up): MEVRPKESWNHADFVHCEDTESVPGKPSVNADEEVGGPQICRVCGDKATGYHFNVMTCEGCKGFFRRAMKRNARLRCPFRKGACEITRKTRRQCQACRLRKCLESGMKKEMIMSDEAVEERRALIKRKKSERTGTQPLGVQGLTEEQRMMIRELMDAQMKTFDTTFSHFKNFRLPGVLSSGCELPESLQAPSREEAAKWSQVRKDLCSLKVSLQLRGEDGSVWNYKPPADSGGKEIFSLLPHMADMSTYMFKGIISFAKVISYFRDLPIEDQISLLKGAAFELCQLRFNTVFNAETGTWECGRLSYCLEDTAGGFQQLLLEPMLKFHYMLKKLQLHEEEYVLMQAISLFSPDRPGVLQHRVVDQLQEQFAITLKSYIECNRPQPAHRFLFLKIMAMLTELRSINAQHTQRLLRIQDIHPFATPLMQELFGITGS

CCCC[N+](CCCC)(CCCC)CCCC
active: [5] 44.7 µM
not listed: [8] | [9] | [10]
inactive: all other assays above

NC(=S)c1c(Cl)cccc1Cl
not listed: [5] | [9] | [10]
inactive: all other assays above

COc1ccc(C(O)(c2cncnc2)C2CC2)cc1 (stereo unspecified)
not listed: [8] | [9] | [10]
inactive: all other assays above

CCNC(=O)NC(=O)/C(C#N)=N/OC
not listed: [8] | [9] | [10]
inactive: all other assays above

CCC[N+](CCC)(CCC)CCC
not listed: [5] | [9] | [10]
inactive: all other assays above

CC(CC(C(N)=O)(c1ccccc1)c1ccccc1)N(C)C (stereo unspecified)
not listed: [8] | [9] | [10]
inactive: all other assays above

CC(Oc1cc(Cl)c(Cl)cc1Cl)C(=O)O (stereo unspecified)
inactive: [1] | [2] | [3] | [4] | [5] | [6]

CN(C1CCCCC1)C1CCCCC1
not listed: [5] | [9] | [10]
inactive: all other assays above

CCCCOC(=O)CCC(=O)OCCCC
not listed: [8] | [9] | [10]
inactive: all other assays above

CC(C)(C)N(NC(=O)c1ccc(Cl)cc1)C(=O)c1ccccc1
active: [2] 12.1 µM | [4] 12.1 µM
inactive: [1] | [3] | [5] | [6] | [7]

C[N+]1(CCF)[C@@H]2CC[C@H]1CC(OC(=O)C(O)(c1ccccc1)c1ccccc1)C2 (stereo partly specified)
inactive: [1] | [2] | [3] | [4] | [5] | [6]

COC1CC(=C(c2cccs2)c2cccs2)C[N+](C)(C)C1 (stereo unspecified)
not listed: [5] | [8]
inactive: all other assays above

C[N+]1(CCC(C(N)=O)(c2ccccc2)c2ccccc2)CCCCC1
not listed: [7] | [8]
inactive: all other assays above

CC(C)CCCCCCCOC(=O)c1ccccc1C(=O)OCCCCCCCC(C)C
not listed: [5] | [9] | [10]
inactive: all other assays above

CCC1(C2=NCCN2)Cc2ccccc2O1 (stereo unspecified)
not listed: [8] | [9] | [10]
inactive: all other assays above

Nc1cc(Cl)cc(C(=O)O)c1Cl
not listed: [5] | [9] | [10]
inactive: all other assays above

C#CC(O)(C=CCl)CC (stereo unspecified)
inactive: [1] | [2] | [3] | [4] | [5] | [6]

COc1cc(CC#N)cc(OC)c1OC
inactive: [1] | [2] | [3] | [4] | [5] | [6]

O=C1NC(=O)C(=O)C(=O)N1
not listed: [8] | [9] | [10]
inactive: all other assays above

CCC(C)(C)O
not listed: [8] | [9] | [10]
inactive: all other assays above

CC[N+]1(CCOC(=O)C(O)(c2ccccc2)c2ccccc2)CCCCC1
not listed: [5] | [8]
inactive: all other assays above

CC(C)c1ccc(OP(=O)(Oc2ccc(C(C)C)cc2)Oc2ccc(C(C)C)cc2)cc1
active: [5] 35.8 µM and 31.7 µM | [6] 28.5 µM and 28.3 µM
inactive: [1] | [2] | [3] | [4]

Clc1ccccc1
active: [2] 9.55 µM | [4] 26.9 µM
inactive: [1] | [3] | [5] | [6]

O=C=NC1CCCCC1
not listed: [8] | [9] | [10]
inactive: all other assays above

C[C@H](N)[C@H](O)c1ccc(O)c(O)c1
active: [7] 0.776 µM
not listed: [8]
inactive: all other assays above

O=P(OCC(Br)CBr)(OCC(Br)CBr)OCC(Br)CBr (stereo unspecified)
active: [2] 69.5 µM
not listed: [8] | [9] | [10]
inactive: all other assays above

O=C(O)c1cc(Cl)ccc1Cl
inactive: [1] | [2] | [3] | [4] | [5] | [6]

O=C(NC(=O)c1cc(F)c(F)cc1Cl)Nc1cc(F)ccc1N1CCC(C(=O)O)CC1
not listed: [5] | [9] | [10]
inactive: all other assays above

Cc1nnc(-c2ccccc2)c(=O)n1N
not listed: [8] | [9] | [10]
inactive: all other assays above

Cc1ccccc1
not listed: [8]
inactive: all other assays above

CCOP(=O)(SC(C)CC)N1CCSC1=O (stereo unspecified)
not listed: [8] | [9] | [10]
inactive: all other assays above

COP(=O)(OC)OC(Br)C(Cl)(Cl)Br (stereo unspecified)
inactive: [1] | [3] | [4] | [7]
active: [2] 61.2 µM | [8] 61.2 µM

CN(C)N
not listed: [8] | [9] | [10]
inactive: all other assays above

CC(Cc1ccccc1)NCc1ccccc1Cl (stereo unspecified)
not listed: [8]
inactive: all other assays above

CCSCc1ccccc1OC(=O)NC
active: [5] 10 µM | [6] 20 µM | [7] 22.4 µM
inactive: [1] | [2] | [3] | [4]
